Molecules are shown by their SMILES. Compounds without any hit were thinned out: in the full panel of roughly 79,000, 15% have a hit. A number with no mark means an inactive call. Activity calls are given as the source filed them. Cut-off read from the data, not from the text of the source: active = growth inhibition above about 70%; inactive = the rest.

This assay in a line: NCI Yeast Anticancer Drug Screen. Data for the rad50 strain (AID 155).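 Note: 0% = growth of vehicle-only cultures of the same strain.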 To be noted: S. cerevisiae rad50 strain growth inhibition; at 50.0 µM; hits give high values. The gist of the method:
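A DNA repair-deficient yeast mutant serves as the test organism; compound-induced growth inhibition is calculated against vehicle-treated cells.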
Turning to `C=C1C(=O)C23C(O)CC4C5(C)CCCC4(C(O)OC5)C2C(OC(C)=O)CC1C3O` (stereo not given), the growth inhibition was 10.3%.
As to `O=C(O)CCCCC(=O)c1cc(O)ccc1O`, the growth inhibition was 15.3%.
Regarding `COc1nc(NC2OC(COC(C)=O)C(OC(C)=O)C(OC(C)=O)C2OC(C)=O)c(-c2csc(N)n2)c(=O)n1C` (stereo not given), the growth inhibition was -6.6%.
With `CSc1ccc(/C=C/c2ccnc3ccccc23)cc1` the figure was 11.8%; with `Clc1cnnc(Cl)c1N/N=C/c1ccco1`, 11.6%; with `C/C(=C(/O)c1ccc(Cl)cc1)c1nc2cc(Cl)cc([N+](=O)[O-])c2[nH]c1=O`, 37%.
Under `CC(=O)Nc1ccc2c(c1)N(O)C(=O)C2(C)C` stands 7.9%; under `CCN(C(=O)CCl)c1ccccc1`, 15%.
As to `C[C@H](CCc1nc(C#N)c(N)o1)[C@H]1CC[C@H]2[C@@H]3CCC4C[C@@H](O)CC[C@]4(C)[C@H]3C[C@@H](O)[C@]12C` (stereo not given in full), the growth inhibition was 87% (active).
Regarding `COc1cccc(NC(=O)CC(=O)NN2C(=O)/C(=C/c3ccc(N(CCC#N)CCC#N)cc3)N=C2c2cc([N+](=O)[O-])ccc2Cl)c1`, the growth inhibition was 17.4%.
Regarding `Cc1cc(C)c(COCc2c(C)cc(C)cc2C)c(C)c1`, the growth inhibition is 19%.
With `Cc1nc2c(Cl)cc(Cl)cc2c(Cl)c1CCCl` the figure was 29.9%.
For the molecule `COc1ccc(OC)c(NC(=O)Nc2nccs2)c1`, the growth inhibition is 1.9%.
With `Cc1ccc2ccccc2c1CC(=O)NN` the figure was 6.6%.
`CCC12C[N+]3([O-])CCc4c([nH]c5ccccc45)C(C(=O)OC)(c4cc5c(cc4OC)N(C)C4C(O)(C(=O)OC)C(OC(C)=O)C6(CC)C=CCN7CCC54C76)CC(C3)C1O2` (stereo not given): the growth inhibition is -8.15%.

The values are drawn from PubChem BioAssay (NCI).
